Screening results as filed in PubChem.
In the library only some 2.4% were active in any assay of this set; here they are far more common.
D2 ag-1 – human D2 receptor agonism in beta-arrestin assay; AID 624465; activation, % (no concentration beside the values); DiscoveRx PathHunter D2 beta-arrestin, luminescence, 90 min; 100% = 57 uM dopamine signal; 360,000 tested, 0.084% active; P14416; in the data active means activation above about 40%; inconclusive means between about 15% and that limit
Target sequence (P14416 whole entry, looked up): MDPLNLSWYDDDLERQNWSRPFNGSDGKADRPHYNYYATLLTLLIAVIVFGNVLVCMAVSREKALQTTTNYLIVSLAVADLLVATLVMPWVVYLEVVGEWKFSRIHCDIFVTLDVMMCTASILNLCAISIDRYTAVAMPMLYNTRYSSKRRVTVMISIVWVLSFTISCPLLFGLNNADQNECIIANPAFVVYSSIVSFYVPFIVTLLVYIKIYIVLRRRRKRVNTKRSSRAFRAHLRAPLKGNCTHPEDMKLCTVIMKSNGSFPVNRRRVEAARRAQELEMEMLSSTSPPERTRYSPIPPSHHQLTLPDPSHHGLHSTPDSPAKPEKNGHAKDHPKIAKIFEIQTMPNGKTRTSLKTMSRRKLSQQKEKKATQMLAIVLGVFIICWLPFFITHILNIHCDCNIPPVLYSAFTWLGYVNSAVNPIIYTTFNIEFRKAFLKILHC
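Agonist mode: compounds alone added to overnight-plated D2 PathHunter cells for 90 min at 37 C, with 57 uM final dopamine (EC100) defining full response. Beta-arrestin recruitment detected by chemiluminescent reagent, read after 1 h at ambient temperature.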
D2 PAM-1 – potentiates the human D2 dopamine receptor allosterically; P14416; DiscoveRx D2 beta-arrestin cells, luminescence, 90 min; 100% = 57 uM dopamine signal; potentiation, % (no concentration beside the values); 360,000 tested, 0.23% active; in the data active means potentiation above about 50%; inconclusive means mostly about 30% to 49%
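PathHunter D2 cells, attached overnight at 37 deg C, received compound in DMSO plus dopamine at EC20 (50 nM final) for 90 min at 37 deg C. Beta-arrestin recruitment was read as luminescence after 1 h with detection reagent at ambient temperature.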
D2 ag-2 – activates the human D2 dopamine receptor; HEK293 T-REx D2 cells, calcium flux agonist mode; activation, % at 2 µM; 340,000 tested, 0.53% active; AID 485358;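 active means activation over 3 SD above normal in the single-dose calcium agonist read, cut at about 30% in these data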
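Tetracycline-induced HEK293 T-REx cells with force-coupled D2 receptor, plated overnight at 30 C, loaded with no-wash calcium dye. After a 10 s baseline, compound was pin-added and calcium flux read kinetically for 180 s; calcium rises flagged agonists.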
D2 PAM-2 – D2 dopamine receptor (human) potentiation. 340,000 tested, 0.34% active. HEK293 T-REx D2, calcium flux, EC20 dopamine potentiation. AID 485347. P14416. potentiation, % at 10 µM;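 active means potentiation over 3 SD above the plate norm, cut at about 30% in these data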
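Tetracycline-induced Hek293 Trex D2 cells, force-coupled to calcium, loaded with no-wash calcium dye. Compound added with 180 s kinetic read for agonism, then EC20 dopamine and a further 180 s read for potentiation.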
D2 antag – D2 dopamine receptor (human) antagonism; P14416; HEK293 TREx D2 cells, calcium flux, dopamine EC80; inhibition, % at 10 µM; 340,000 tested, 2% active; AID 485344; in the data active means inhibition above about 30%; inactive means below that, where a call was filed
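Dopamine at EC80 is the agonist stimulus; test compounds precede it by 180 s. Calcium flux read kinetically in a force-coupled, inducible HEK293 T-REx D2 cell line.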
D3 arrestin ag – D3 receptor agonism confirmed, beta-arrestin readout; shares compounds with D2 ag-2; DiscoveRx D3 beta-arrestin cells, luminescence, 90 min; Potency, µM (doses to about 76.9 µM), hits mostly activators; 2,300 tested, 4% active; further: nearly all actives have a fitted effect of over 70% in size
D2 ag-3 – D2 receptor agonism, beta-arrestin counterscreen | shares compounds with D2 ag-2 | DiscoveRx PathHunter D2 beta-arrestin, luminescence, 90 min; response scale: percent relative to full dopamine signal | Potency, µM (series often up to 76.9 µM), most hits filed as activators | 2,300 tested, 5.9% active | AID 720507; further: nearly all actives have a fitted effect of over 70% in size
Each line names hits and unclear results; the compound was inactive in the other large screens (follow-up assays come after a bar, where shown). Unless noted, the call rests on the fitted dose curve; in most records, active means well fitted activation curve with a large enough effect; inconclusive means small, poorly fitted or top-dose-only effect; inactive means flat fitted curve, though single readings scatter.

CCCCn1c(-c2nonc2N)nc2ccccc21	none
CC(C)(O[C@@H]1O[C@H](CO)[C@@H](O)[C@H](O)[C@H]1O)[C@@H]1CC=C(C(=O)O)CC1	none | D3 arrestin ag inactive | D2 ag-3 inactive
CCOCCCNC(=O)c1c(NC(=O)c2cc(=O)c3ccccc3o2)sc2c1CCC2	none (no result: D2 ag-1, D2 PAM-1, D2 ag-2, D2 antag)
CC(=O)c1ccc(NC(=O)CN2CCN(c3ccccc3)CC2)cc1	D2 ag-1 inconclusive, D2 ag-2 83, D2 antag 37 | D3 arrestin ag inconclusive | D2 ag-3 inconclusive
COc1cc(NC(=O)c2ccccc2-n2cnnn2)cc(OC)c1	none
Cc1ccc(Nc2nc(N)nc(CN3CCN(c4ccccc4)CC3)n2)cc1Cl	D2 ag-1 inconclusive, D2 PAM-1 101.9 (no result: D2 ag-2, D2 PAM-2, D2 antag) | D3 arrestin ag inactive | D2 ag-3 20µM
Cc1ccc(S(=O)(=O)NCC(=O)Nc2cccc([N+](=O)[O-])c2)cc1	none
Cc1ccc(-n2nc3c(=O)n(CC(=O)NCc4ccccn4)nc(C)c3c2C)cc1	D2 ag-2 51.7 | D3 arrestin ag inactive | D2 ag-3 inactive
CC(=O)c1cccc(NC(=O)c2nc(-c3ccccc3)n(-c3ccccc3C)n2)c1	none (no result: D2 ag-1, D2 PAM-1, D2 antag)
COc1ccc(-c2cc(C(=O)NCCc3ccc(OC)c(OC)c3)c3ccccc3n2)cc1	none (no result: D2 ag-1, D2 PAM-1, D2 antag)
CCc1ccc(CNC(=O)c2ccc(CSc3nc4ccncc4n3Cc3ccccc3)cc2)cc1	none (no result: D2 ag-1, D2 PAM-1, D2 antag)
CN(C)S(=O)(=O)c1cccc(NC(=S)NNC(=O)c2cc3ccccc3cc2O)c1	D2 ag-2 72, D2 antag 56 | D3 arrestin ag inactive | D2 ag-3 inactive
COc1ccc2c(C)cc(=O)oc2c1OCC(O)CN1CCOCC1 (centres undefined)	none (no result: D2 ag-2, D2 PAM-2, D2 antag)
COc1ccc(-c2c(-c3cc(OC)cc(OC)c3)n(C)c3ccc(-c4ccc5[nH]ccc5c4)cc23)cc1	none (no result: D2 ag-2, D2 antag) | D3 arrestin ag inactive | D2 ag-3 inactive
Cc1cccc(C)c1N1CCN(CCn2c(=S)[nH]c3ccccc3c2=O)CC1	D2 antag 71 | D3 arrestin ag inactive | D2 ag-3 inactive
Cc1ccc(CN2CCN(Cc3cccn3-c3ccccn3)CC2CCO)cc1 (centres undefined)	none
COC(=O)c1cccc(-n2cnnn2)c1	none
CCc1ccccc1NC(=O)Cn1nnc(C(=O)NCc2ccco2)c1N	none (no result: D2 ag-1, D2 PAM-1, D2 antag)
O=C(O)C1CCCC2CN3CCc4c([nH]c5ccccc45)C3C(O)C21 (centres undefined)	D2 ag-1 inconclusive, D2 antag 57 | D3 arrestin ag inactive | D2 ag-3 inconclusive
O=C(NCC(c1ccco1)N1CCN(c2ccccc2F)CC1)c1ccco1 (centres undefined)	D2 ag-1 inconclusive, D2 ag-2 32, D2 antag 54 | D3 arrestin ag inconclusive | D2 ag-3 inconclusive
Cc1ccc(-c2cc(C(=O)NC3CCCC3)no2)cc1	none
c1ccc2c3c([nH]c2c1)CCNC3	none | D3 arrestin ag inactive | D2 ag-3 inactive
CCOc1ccc(C(=O)N(Cc2ccc(C(C)C)cc2)Cc2ccco2)cc1	none (no result: D2 ag-1, D2 PAM-1, D2 antag)
O=C(Nc1cccc(F)c1)c1ccc(-c2ccccc2C(F)(F)F)o1	none (no result: D2 ag-1, D2 PAM-1)
CN(Cc1cccs1)C(=O)CCNS(=O)(=O)c1ccc(Br)cc1	none | D3 arrestin ag inactive | D2 ag-3 inactive
Cc1cccc(N2CCN(Cc3nc(CC4CC4)no3)CC2)n1	none | D3 arrestin ag inactive | D2 ag-3 inactive
CCOC(=O)c1cccc(NC(=O)CCC(=O)N2CC(C)Oc3ccc(C)cc32)c1 (centres undefined)	none (no result: D2 ag-1, D2 PAM-1, D2 antag)
Cc1ccc(C(=O)N(Cc2ccc(N(C)C)cc2)CC2CCCO2)cc1 (centres undefined)	none (no result: D2 ag-1, D2 PAM-1, D2 ag-2, D2 antag)
COc1ccc(/C=C2\SC(N)=NC2=O)cc1Br	none
CC1=NN(C(N)=S)C(=O)C1N=Nc1ccccc1Cl (centres undefined)	none
CC(C)N(Cc1ccccc1)C(=O)C1CCCN(c2ncnc3onc(-c4ccc(F)cc4)c23)C1 (centres undefined)	none (no result: D2 ag-1, D2 PAM-1, D2 antag)
CCOC(=O)c1cccc(OCC(O)CNCCOc2ccccc2F)c1 (centres undefined)	D2 ag-1 47, D2 ag-2 81, D2 antag 83 | D3 arrestin ag inactive | D2 ag-3 inconclusive
Cc1cc(C)cc(OC2CCCCC2NS(=O)(=O)c2ccccc2)c1 (centres undefined)	D2 antag 36 | D3 arrestin ag inactive | D2 ag-3 inactive
Cc1ccc(CS(=O)(=O)c2cn(CC(=O)N(C)c3ccccc3)c3ccccc23)cc1	none (no result: D2 ag-1, D2 PAM-1, D2 antag)
COc1ccc([C@H]2CC(=O)C=C(c3cccc4c3Oc3ccccc3S4)C2)cc1OC	none | D3 arrestin ag inactive | D2 ag-3 inactive
CCCN1CCC2(CC1)C(C#N)=C(N)Oc1c2sc2nc(C)cc(C)c12	D2 ag-2 78, D2 antag 96 | D3 arrestin ag inactive | D2 ag-3 inactive
COc1ccc(CC(=O)NCCc2cnc[nH]2)cc1	none
O=C(O)c1ccc(/C=C2\SC(=S)N(Nc3ccccc3)C2=O)cc1	none | D3 arrestin ag inconclusive | D2 ag-3 inactive
Cc1cc2ncn(/N=C/c3cccnc3)c2cc1C	none
COc1ccc2cc(C=O)n(C)c2c1	none | D3 arrestin ag inactive | D2 ag-3 inactive
O=C(c1ccco1)N1CCN(CC(O)COc2ccc3oc4ccccc4c3c2)CC1 (centres undefined)	D2 ag-1 inconclusive, D2 ag-2 49.6, D2 antag 39.9 | D3 arrestin ag 35.5µM | D2 ag-3 50.1µM
Cn1c(=O)c2[nH]c(N3CCN(c4ccccn4)CC3)nc2n(C)c1=O	none (no result: D2 ag-1, D2 PAM-1) | D3 arrestin ag inactive | D2 ag-3 inactive
COc1ccccc1NC(=O)C1CCN(C(=O)c2sc3nc[nH]c(=O)c3c2C)CC1	none (no result: D2 ag-1, D2 PAM-1, D2 antag)
O=C(O)C1C2C=CC(C3CC23)C1C(=O)NCCc1ccccc1 (centres undefined)	D2 ag-2 31.6 | D3 arrestin ag inactive | D2 ag-3 inactive
O=C(COC(=O)c1ccc2[nH]c3c(c2c1)CCCC3)Nc1ccccc1Cl	none
